Results filed as inconclusive are left out. Where a call stands in place of a potency, no number is given. Values without a mark were called inactive. Activity calls are given as the source filed them. Unless noted, calls come from the whole dose curve; as a rule, active = well fitted curve in the direction sought with a large enough effect in the repeat runs; inconclusive = weak or mixed curves; inactive = no such curve, though single readings can be large; an effect the other way counts as inactive or inconclusive.
How the values were obtained:
[1] = qHTS assay to identify small molecule antagonists of the thyroid receptor (TR) signaling pathway - cell viability counter screen (AID 743064); note: nearly all actives have a fitted effect of over 50% in size; note: potency is the fitted concentration of half-maximal effect
In short: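 GH3.TRE-Luc rat pituitary cells carrying a TRE-luciferase reporter were treated with compound plus 1 nM T3 (final) for 23.5 h at 37 °C. Viability was then read in the same wells by CellTiter-Fluor fluorescence after a further 30 min.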

[2] = qHTS assay to identify small molecule antagonists of the thyroid receptor (TR) signaling pathway (AID 743065); note: nearly all actives have a fitted effect of over 55% in size; note: potency is the fitted concentration of half-maximal effect; for activity, negative = inhibition: series mostly up to about 70 µM
In short: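 GH3.TRE-Luc rat pituitary cells (two TREs driving luciferase) were dosed with compound, then stimulated with 1 nM T3 (final) for 23.5 h at 37 C. ONE-Glo luminescence was the read-out, with CellTiter-Fluor fluorescence as the cytotoxicity counter-screen.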

[3] = test system: thyroid hormone receptor (rat, GH3 cells); assay: qHTS assay to identify small molecule agonists of the thyroid receptor (TR) signaling pathway (AID 743066; calls by dose curve)
[4] = molecular target: Estrogen receptor (Homo sapiens) (UniProt P03372); assay: qHTS assay to identify small molecule antagonists of the estrogen receptor alpha (ER-alpha) signaling pathway (AID 743069; active = well fitted curve in the direction sought with a large enough effect in the signal ratio in the repeat runs, not every such curve was filed as active; the % refers to the signal ratio)
Chain of Estrogen receptor (Homo sapiens) (P03372 whole entry, looked up): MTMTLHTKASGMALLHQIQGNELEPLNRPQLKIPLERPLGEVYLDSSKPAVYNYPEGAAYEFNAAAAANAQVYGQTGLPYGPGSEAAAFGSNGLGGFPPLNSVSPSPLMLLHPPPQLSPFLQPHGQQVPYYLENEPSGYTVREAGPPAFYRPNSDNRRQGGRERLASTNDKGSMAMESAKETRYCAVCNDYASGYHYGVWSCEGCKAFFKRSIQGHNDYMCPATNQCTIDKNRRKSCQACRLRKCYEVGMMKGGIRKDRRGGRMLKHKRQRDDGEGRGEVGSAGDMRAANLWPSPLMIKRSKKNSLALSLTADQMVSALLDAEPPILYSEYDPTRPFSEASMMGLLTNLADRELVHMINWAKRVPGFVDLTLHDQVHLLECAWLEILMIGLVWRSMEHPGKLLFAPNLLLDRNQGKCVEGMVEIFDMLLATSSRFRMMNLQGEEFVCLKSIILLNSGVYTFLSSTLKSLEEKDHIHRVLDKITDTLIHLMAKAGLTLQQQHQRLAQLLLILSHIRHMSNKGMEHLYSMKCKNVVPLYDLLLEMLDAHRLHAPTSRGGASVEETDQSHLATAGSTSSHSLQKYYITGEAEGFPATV
In short: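 Reporter cells (ER-alpha-bla, HEK293 background) are conditioned overnight in stripped-serum medium (2% charcoal-stripped FBS). Compound and 17beta-estradiol exposure runs 18 hr at 37C, 5% CO2.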

[5] = qHTS assay to identify small molecule antagonists of the estrogen receptor alpha (ER-alpha) signaling pathway - cell viability counter screen (AID 743074; calls by dose curve;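 note: HEK293 cells carrying ER-alpha-UAS-bla reporter stimulated with 17beta-estradiol; nearly all actives have a fitted effect of over 45% in size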)
[6] = molecular target: Estrogen receptor (Homo sapiens) (UniProt P03372); assay: qHTS assay to identify small molecule agonists of the estrogen receptor alpha (ER-alpha) signaling pathway (AID 743075; calls by dose curve;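 note: HEK293 GripTite cells with ER-alpha and UAS-driven beta-lactamase reporter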; note: potency is the fitted concentration of half-maximal effect)
[7] = molecular target: Estrogen receptor (Homo sapiens) (UniProt P03372); assay: qHTS assay to identify small molecule agonists of the estrogen receptor alpha (ER-alpha) signaling pathway using the BG1 cell line (AID 743079); note: nearly all actives have a fitted effect of over 20% in size; note: potency is the fitted concentration of half-maximal effect
[8] = qHTS assay to identify small molecule antagonists of the estrogen receptor alpha (ER-alpha) signaling pathway using the BG1 cell line (AID 743080; calls by dose curve;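 note: BG1 cells stimulated with 17beta-estradiol alongside compound; series mostly up to about 70 µM; nearly all actives have a fitted effect of over 25% in size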)
In short: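 Quantitative HTS on the Tox21 10K library: BG1 cells with endogenous ER-alpha and ERE-luciferase reporter, 17beta-estradiol stimulation, 21.5 h compound exposure, luminescence endpoint with parallel fluorescence cytotoxicity counter-read.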

[9] = qHTS assay to identify small molecule antagonists of the estrogen receptor alpha (ER-alpha) signaling pathway using the BG1 cell line - cell viability counter screen (AID 743081);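 note: compound given together with 17beta-estradiol as the ER stimulus; series mostly up to about 70 µM; nearly all actives have a fitted effect of over 45% in size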
Aromatase (Homo sapiens) = Aromatase (Homo sapiens) (UniProt P11511); assay: qHTS assay to identify aromatase inhibitors (AID 743083); note: nearly all actives have a fitted effect of over 55% in size; note: potency is the fitted concentration of half-maximal effect; for activity, negative = inhibition: series mostly up to about 70 µM
Chain of Aromatase (Homo sapiens) (P11511 whole entry, looked up): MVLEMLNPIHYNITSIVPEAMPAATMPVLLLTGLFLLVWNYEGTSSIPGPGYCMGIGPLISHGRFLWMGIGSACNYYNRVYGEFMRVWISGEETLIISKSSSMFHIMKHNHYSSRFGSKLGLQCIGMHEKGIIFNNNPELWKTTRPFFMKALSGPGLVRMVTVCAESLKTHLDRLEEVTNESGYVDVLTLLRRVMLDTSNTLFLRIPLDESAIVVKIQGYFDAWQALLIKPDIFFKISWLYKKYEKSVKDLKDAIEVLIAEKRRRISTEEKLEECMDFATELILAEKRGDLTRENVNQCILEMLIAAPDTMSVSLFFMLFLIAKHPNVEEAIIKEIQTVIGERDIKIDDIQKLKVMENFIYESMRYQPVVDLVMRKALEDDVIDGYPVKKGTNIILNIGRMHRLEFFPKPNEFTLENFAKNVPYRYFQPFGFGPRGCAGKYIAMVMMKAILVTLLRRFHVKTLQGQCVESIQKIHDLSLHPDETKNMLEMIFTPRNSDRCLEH

CCO/C([O-])=N/c1c[n+](N2CCOCC2)no1
Potency [1]: inactive
Potency [2]: inactive
outcome [3]: inactive
outcome [4]: inactive
outcome [5]: inactive
Potency [6]: inactive
Potency [7]: inactive
outcome [8]: inactive
Potency [9]: inactive
Potency (Aromatase (Homo sapiens)): inactive

c1ccc([C@H]2CN3CCSC3=N2)cc1
Potency [1]: inactive
Potency [2]: inactive
outcome [3]: inactive
outcome [4]: inactive
outcome [5]: inactive
Potency [6]: 0.0601 µM [fluorescent] (active)
Potency [7]: 11.9 µM (active)
outcome [8]: inactive
Potency [9]: inactive
Potency (Aromatase (Homo sapiens)): inactive

CCCCCCCCCCCCCCCCC
Potency [1]: inactive
Potency [2]: inactive
outcome [3]: inactive
outcome [4]: inactive
outcome [5]: inactive
Potency [6]: inactive
Potency [7]: 61.1 µM (active)
outcome [8]: inactive
Potency [9]: inactive
Potency (Aromatase (Homo sapiens)): inactive

C=CCS(=O)(=O)O
Potency [1]: inactive
Potency [2]: inactive
outcome [3]: inactive
outcome [4]: inactive
outcome [5]: inactive
Potency [6]: inactive
Potency [7]: inactive
outcome [8]: inactive
Potency [9]: inactive
Potency (Aromatase (Homo sapiens)): inactive

COc1cc(C(=O)N2CCCCCCC2)cc(OC)c1OC
Potency [1]: inactive
Potency [2]: inactive
outcome [3]: inactive
outcome [4]: inactive
outcome [5]: inactive
Potency [6]: inactive
Potency [7]: inactive
outcome [8]: inactive
Potency [9]: inactive
Potency (Aromatase (Homo sapiens)): inactive

c1cnc(N2CCN(Cc3ccc4c(c3)OCO4)CC2)nc1
Potency [1]: inactive
Potency [2]: inactive
outcome [3]: inactive
outcome [4]: inactive
outcome [5]: inactive
Potency [6]: inactive
Potency [7]: inactive
outcome [8]: inactive
Potency [9]: inactive
Potency (Aromatase (Homo sapiens)): inactive

CCSC(=O)N(CC(C)C)CC(C)C
Potency [1]: inactive
Potency [2]: inactive
outcome [3]: inactive
outcome [4]: inactive
outcome [5]: inactive
Potency [6]: inactive
Potency [7]: inactive
outcome [8]: inactive
Potency [9]: inactive
Potency (Aromatase (Homo sapiens)): inactive

COC(=O)C1=C(C)NC(C)=C(C(=O)OC)C1c1ccccc1[N+](=O)[O-]
Potency [1]: 48.6 µM (active)
Potency [2]: 30.7 µM (active)
outcome [3]: inactive
outcome [4]: inactive
outcome [5]: inactive
Potency [6]: inactive
Potency [7]: inactive
outcome [8]: inactive
Potency [9]: inactive
Potency (Aromatase (Homo sapiens)): 68.7 µM (active)

OCCOc1ccc(OCCO)cc1
Potency [1]: inactive
Potency [2]: inactive
outcome [3]: inactive
outcome [4]: inactive
outcome [5]: inactive
Potency [6]: inactive
Potency [7]: inactive
outcome [8]: inactive
Potency [9]: inactive
Potency (Aromatase (Homo sapiens)): inactive

c1ccc(CC2=NCCN2)cc1
Potency [1]: inactive
Potency [2]: inactive
outcome [3]: inactive
outcome [4]: inactive
outcome [5]: inactive
Potency [6]: inactive
Potency [7]: inactive
outcome [8]: inactive
Potency [9]: inactive
Potency (Aromatase (Homo sapiens)): inactive

NS(=O)(=O)c1cc2c(cc1Cl)NC(C1CC3C=CC1C3)NS2(=O)=O (stereo not drawn)
Potency [1]: inactive
Potency [2]: inactive
outcome [3]: inactive
outcome [4]: inactive
outcome [5]: inactive
Potency [6]: inactive
Potency [7]: inactive
outcome [8]: inactive
Potency [9]: inactive
Potency (Aromatase (Homo sapiens)): inactive

CC(C)CCCC(C)N (stereo not drawn)
Potency [1]: inactive
Potency [2]: inactive
outcome [3]: inactive
outcome [4]: inactive
outcome [5]: inactive
Potency [6]: inactive
Potency [7]: 21.1 µM (active)
outcome [8]: inactive
Potency [9]: inactive
Potency (Aromatase (Homo sapiens)): inactive

COc1ccccc1OCC(O)CN1CCN(CC(=O)Nc2c(C)cccc2C)CC1 (stereo not drawn)
Potency [1]: inactive
Potency [2]: inactive
outcome [3]: inactive
outcome [4]: inactive
outcome [5]: inactive
Potency [6]: inactive
Potency [7]: inactive
outcome [8]: inactive
Potency [9]: inactive
Potency (Aromatase (Homo sapiens)): inactive

O=C(O)Cc1ccc(CCNS(=O)(=O)c2ccc(Cl)cc2)cc1
Potency [1]: inactive
Potency [2]: inactive
outcome [3]: inactive
outcome [4]: inactive
outcome [5]: inactive
Potency [6]: inactive
Potency [7]: inactive
outcome [8]: inactive
Potency [9]: inactive
Potency (Aromatase (Homo sapiens)): inactive

CC1(C)CO[C@@H](CC(=O)O)CN1
Potency [1]: inactive
Potency [2]: inactive
outcome [3]: inactive
outcome [4]: inactive
outcome [5]: inactive
Potency [6]: inactive
Potency [7]: inactive
outcome [8]: inactive
Potency [9]: inactive
Potency (Aromatase (Homo sapiens)): inactive

O=C(O)c1ccccc1OP(=O)(O)O
Potency [1]: inactive
Potency [2]: inactive
outcome [3]: inactive
outcome [4]: inactive
outcome [5]: inactive
Potency [6]: inactive
Potency [7]: inactive
outcome [8]: inactive
Potency [9]: inactive
Potency (Aromatase (Homo sapiens)): inactive

CCCCCCCCCCCCCC=O
activity change, negative = cytotoxic [1]: -8.15% [at 8.44 µM]
activity, negative = inhibition [2]: -3.68% [at 8.44 µM]
activation [3]: 0.523% [at 8.08 µM]
activity, negative = inhibition [4]: -10.5% [at 6.71 µM]
activity, negative = cytotoxicity [5]: -17.6% [at 6.72 µM]
activation [6]: 2.95% [at 6.71 µM]
Potency [7]: 2.69 µM (active)
activity change, negative = inhibition [8]: 0.386% [at 8.47 µM]
activity change, negative = cytotoxicity [9]: -2.15% [at 8.47 µM]
activity, negative = inhibition (Aromatase (Homo sapiens)): -2.09% [at 8.47 µM]

CCOC(=O)c1c(C)n(C)c2ccc(O)cc12
Potency [1]: inactive
Potency [2]: inactive
outcome [3]: inactive
outcome [5]: inactive
Potency [9]: inactive
Potency (Aromatase (Homo sapiens)): inactive

CCOC(=O)CCC(C)=O
Potency [1]: inactive
Potency [2]: inactive
outcome [3]: inactive
outcome [4]: inactive
outcome [5]: inactive
Potency [6]: inactive
outcome [8]: inactive
Potency [9]: inactive
Potency (Aromatase (Homo sapiens)): inactive

COC(=O)CC(C)=O
Potency [1]: inactive
Potency [2]: inactive
outcome [3]: inactive
outcome [5]: inactive
Potency [9]: inactive
Potency (Aromatase (Homo sapiens)): inactive

O=Cc1cccc([N+](=O)[O-])c1
Potency [1]: inactive
Potency [2]: inactive
outcome [3]: inactive
outcome [4]: inactive
Potency [6]: inactive
Potency [7]: inactive
outcome [8]: inactive
Potency [9]: inactive
Potency (Aromatase (Homo sapiens)): inactive

O=c1cc(CO)occ1O
Potency [1]: inactive
Potency [2]: inactive
outcome [3]: inactive
outcome [4]: inactive
outcome [5]: inactive
Potency [6]: inactive
Potency [7]: inactive
Potency [9]: inactive
Potency (Aromatase (Homo sapiens)): inactive

CC1=CC(C)C(C=O)CC1 (stereo not drawn)
Potency [1]: inactive
Potency [2]: inactive
outcome [3]: inactive
outcome [4]: inactive
Potency [6]: inactive
outcome [8]: inactive
Potency [9]: inactive
Potency (Aromatase (Homo sapiens)): inactive

C1OCOCO1
Potency [1]: inactive
Potency [2]: inactive
outcome [3]: inactive
outcome [5]: inactive
Potency [9]: inactive
Potency (Aromatase (Homo sapiens)): inactive

Source: PubChem BioAssay (Tox21)
